± gives the standard deviation.
Key:
Settings in all cases: modulator concentration 10 µM
[1] = system: RAW-Dual (murine macrophage reporter line); assay: NF-kB reporter (SEAP) activity fold change vs agonist alone; higher = enhanced NF-kB activity
Method in brief: (§1)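 RAW-Dual murine macrophage reporter cells were seeded at 50 000 per well in 384-well plates and pre-incubated 1 hour at 37 °C with compound pin-transferred to 10 μM final. After 1 hour, a PRR agonist was added and cells incubated overnight. Supernatant NF-κB (SEAP, QUANTI-Blue, 620 nm absorbance) and IRF (Lucia luciferase, QUANTI-Luc, luminescence) signals were divided by the mean agonist-only control on the same plate to give fold change. Two replicate plates were averaged, with errors by propagation.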

[2] = system: RAW-Dual (murine macrophage reporter line); assay: IRF reporter (Lucia luciferase) activity fold change vs agonist alone; higher = enhanced IRF activity
Method in brief: as §1

[3] = system: RAW-Dual (murine macrophage reporter line); assay: viability score (confluency relative to resting cells, overnight) (fraction); higher = more viable, active = viable (0.7 or more)
Method in brief: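 A compound met the cutoff when both of two confluency masks exceeded 70% of resting cells. Those masks were made with IncuCyte software from IncuCyte images of RAW-Dual macrophages treated overnight at 10 μM final. This is the basis of the viability score, which is confluency relative to resting cells.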

[4] = agonist: CpG ODN 1826 0.5 ug/mL

SMILES | NF-kB reporter [1, 4] | NF-kB reporter ([1]; agonist: LPS 0.1 ug/mL) | NF-kB reporter ([1]; agonist: MPLA […]) | IRF reporter ([2]; agonist: 3'3'-cGAMP 10 ug/mL) | IRF reporter ([2]; agonist: LPS 0.1 ug/mL) | IRF reporter ([2]; agonist: MPLA […]) | viability score [3]
COc1ccc(CCNC(=O)NCc2nnc3n2CCC(C(F)(F)F)C3)cc1 (stereo unspecified) | 0.951 ± 0.067 | 1.02 ± 0.088 | 0.947 ± 0.072 | 1.05 ± 0.072 | 1.17 ± 0.07 | 1.12 ± 0.23 | 1.01 (active)
Cc1cccc(NC(=O)CSc2nc(N3CCCCC3)nc3ccccc23)c1 | 0.963 ± 0.088 | 1.11 ± 0.092 | 0.98 ± 0.13 | 0.955 ± 0.055 | 1.22 ± 0.13 | 1.43 ± 0.26 | 0.993 (active)
O=C(C=Cc1cccnc1)c1cc2ccc1CCc1ccc(cc1)CC2 | 1.03 ± 0.058 | 0.76 ± 0.071 | 0.752 ± 0.05 | 0.639 ± 0.023 | 0.998 ± 0.063 | 1.03 ± 0.35 | 1.01 (active)
CCOc1ccccc1OCCCCOc1ccc(I)cc1 | 1.12 ± 0.18 | 1 ± 0.12 | 0.937 ± 0.11 | 0.967 ± 0.025 | 0.994 ± 0.098 | 1.18 ± 0.17 | 1 (active)
CCN(CC)c1nc(-c2ccccc2Cl)c2cc(Br)ccc2n1 | 0.999 ± 0.081 | 0.975 ± 0.1 | 1.02 ± 0.042 | 0.786 ± 0.058 | 1.05 ± 0.14 | 1.14 ± 0.25 | 1 (active)
Cc1cc(=O)nc(SCCc2ccccc2)[nH]1 | 1.13 ± 0.11 | 1.27 ± 0.082 | 1.15 ± 0.041 | 0.952 ± 0.079 | 1.06 ± 0.053 | 1.2 ± 0.091 | 0.687 (inactive)
COC(=O)C1=C(C)NC(C)=C(C(=O)OC)C1c1ccccc1[N+](=O)[O-] | 1.27 ± 0.1 | 1.33 ± 0.073 | 1.82 ± 0.17 | 0.374 ± 0.017 | 0.585 ± 0.035 | 0.414 ± 0.038 | 0.907 (active)
Cc1ccc(C(=O)N2N=C(c3ccncc3)CC2(O)C(F)(F)F)cc1 (stereo unspecified) | 0.764 ± 0.062 | 0.831 ± 0.12 | 0.985 ± 0.097 | 0.86 ± 0.043 | 1.26 ± 0.081 | 1.29 ± 0.14 | 1.01 (active)
c1ccc(Nc2nc(Nc3ccccc3)nc(N3CCCCC3)n2)cc1 | 0.605 ± 0.04 | 1.01 ± 0.062 | 0.977 ± 0.064 | 1.05 ± 0.053 | 1.53 ± 0.15 | 1.22 ± 0.2 | 0.995 (active)
CC1=C(C(=O)OCC2CCCO2)C(c2ccc([N+](=O)[O-])cc2)C2=C(CC(C)(C)CC2=O)N1 (stereo unspecified) | 1.16 ± 0.19 | 0.887 ± 0.08 | 0.848 ± 0.078 | 0.553 ± 0.02 | 1.04 ± 0.23 | 0.984 ± 0.11 | 0.995 (active)
Fc1ccc(CN2CCc3c([nH]c4ccccc34)C2)cc1 | 0.756 ± 0.07 | 0.707 ± 0.059 | 1.4 ± 0.12 | 0.64 ± 0.039 | 0.974 ± 0.091 | 2.77 ± 0.34 | 0.126 (inactive)
COc1ccc(C=Nn2cc(-c3ccc(Cl)cc3)nc2N=Cc2cc(Br)cc(Br)c2O)cc1 | 0.863 ± 0.068 | 0.919 ± 0.067 | 0.874 ± 0.094 | 0.883 ± 0.037 | 1.08 ± 0.14 | 1.07 ± 0.23 | 1.02 (active)
CNC1CCC(c2ccc(Cl)c(Cl)c2)c2ccccc21.Cl (stereo unspecified) | 0.571 ± 0.096 | 0.765 ± 0.097 | 1.11 ± 0.25 | 0.52 ± 0.016 | 1.94 ± 0.19 | 2.12 ± 0.33 | 0.661 (inactive)
